Most compounds without a hit are left out; they make up all but 3.3% or so of the library.
Tb PYK inh: inhibitors of Trypanosoma brucei pyruvate kinase; Potency, µM (top dose mostly 76.8 µM), for inactives: top-dose activity, negative = inhibition, most hits filed as inhibitors; 410,000 compounds, 0.12% hits; TbPYK enzyme, Kinase-Glo Plus ATP luminescence, 45 min; Q57TT1; further: on the % scale 0 is the no-effect control and ±100 the full control effect; nearly all actives have a fitted effect of over 50% in size
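T. brucei PYK with substrate was exposed to pin-transferred compounds across a concentration series, then started with 130 uM ADP (final). After 45 min at room temperature, Kinase-Glo Plus luminescence was read, normalized and curve-fitted.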
RE007 growth inh: less growth of the S. pombe RE007 Vpr strain. Potency, µM (doses to about 92.2 µM), for inactives: top-dose activity change, negative = less growth, most hits filed as inhibitors. AID 651644. S. pombe RE007 Vpr strain, BacTiter-Glo ATP luminescence, 24 h. 360,000 compounds, 0.21% hits; active means well fitted falling curve with a large enough effect; inconclusive means small, poorly fitted or top-dose-only effect; inactive means no such curve, though single readings can be large or run the other way; further: on the % scale 0 is the no-effect control and ±100 the full control effect; nearly all actives have a fitted effect of over 50% in size
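Fission yeast RE007 carrying one integrated HIV-1 vpr copy, seeded at OD 0.01 in PMG+AL medium with 23 nL pinned compound. Grown 24 h at 30 degrees; viability read by BacTiter-Glo luminescence after 5 min.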
AmpC no deterg: inhibitors of E. coli AmpC beta-lactamase without detergent | P00811 | AmpC nitrocefin hydrolysis, absorbance 480 nm, 0.0001% Triton | Potency, µM (top dose mostly 57.1 µM), for inactives: at the highest dose activity change, negative = inhibition, usual class: inhibitors | 330,000 compounds, 0.52% hits | AID 485341;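 further: plate controls were no compound for no effect and no enzyme for full effect; nearly all actives have a fitted effect of over 20% in size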
Target sequence (P00811 whole entry, looked up): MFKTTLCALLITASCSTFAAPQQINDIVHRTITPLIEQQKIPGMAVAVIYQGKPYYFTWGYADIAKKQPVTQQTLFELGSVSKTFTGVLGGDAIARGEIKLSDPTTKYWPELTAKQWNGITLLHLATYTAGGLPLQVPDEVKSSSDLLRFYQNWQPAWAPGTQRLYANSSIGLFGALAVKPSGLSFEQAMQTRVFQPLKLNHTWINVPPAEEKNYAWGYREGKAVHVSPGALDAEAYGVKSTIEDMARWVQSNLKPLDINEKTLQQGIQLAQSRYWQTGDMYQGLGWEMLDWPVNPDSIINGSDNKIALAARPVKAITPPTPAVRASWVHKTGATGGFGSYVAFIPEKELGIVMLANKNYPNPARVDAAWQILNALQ
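AmpC (5.3 nM in the dispensed reagent) in 20 mM phosphate pH 7.0 with 0.01% (detergent screen) or 0.0001% Triton X-100 was preincubated with compounds for 15 min at room temperature. Nitrocefin was then added from an 800 uM solution, and hydrolysis was followed at 480 nm.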
Sm TGR block: inhibitors of Schistosoma mansoni thioredoxin glutathione reductase | Potency, µM (highest dose often 114 µM), for inactives: top-dose activity change, negative = inhibition, usual class: inhibitors | purified TGR, DTNB reduction, TNB absorbance 405 nm | Q962Y6 | 360,000 compounds, 3% hits; further: on the % scale 0 is the no-effect control and ±100 the full control effect; nearly all actives have a fitted effect of over 60% in size
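First, TGR (20 nM dispensed) and NADPH were mixed with compound. Second, a 15 min room-temperature incubation followed. Third, further NADPH and then DTNB were added to start the reaction. Finally, TNB absorbance was monitored kinetically.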
AmpC detergent: inhibitors of E. coli AmpC beta-lactamase with detergent; AmpC hydrolysis of nitrocefin, absorbance 480 nm, 0.01% Triton; Potency, µM (series often up to 114 µM), without a hit: at the top dose activity change, negative = inhibition, actives largely listed as inhibitors; 370,000 compounds, 0.041% hits;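 further: 0% = no-compound wells and -100% = no-enzyme wells; nearly all actives have a fitted effect of over 25% in size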
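20 mM phosphate pH 7.0 + 0.01% (detergent screen) or 0.0001% Triton X-100; 5.3 nM AmpC reagent; cpd preinc 15 min RT; nitrocefin (800 uM stock) to start; A480 q20 s × 4 min; Activity was normalised to no-enzyme and no-compound control wells.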
SARS PLP yeast: blocks SARS-CoV papain-like protease in a yeast assay; 330,000 compounds, 0.19% hits; Potency, µM (series often up to 32.9 µM), for the others: at the top dose activity, positive = growth rescue, most hits filed as activators; S. cerevisiae expressing SARS-CoV PLpro, growth rescue; AID 485353; calls by dose curve; further: 0% is about no effect; nearly all actives have a fitted effect of over 55% in size
An asterisk follows results filed as active; u = inconclusive; x = not tested or not shown; [ ] = dose if it differs, or a comment. Unless noted, the call rests on the fitted dose curve; in most records, active means well fitted curve in the direction sought with a large enough effect; inconclusive means small, poorly fitted or top-dose-only effect, or another doubt; inactive means no such curve, though single readings can be large; an effect the other way counts as inactive or inconclusive. Potency means the concentration at half of the fitted maximal effect.

SMILES	Tb PYK inh	RE007 growth inh	AmpC no deterg	Sm TGR block	AmpC detergent	SARS PLP yeast
COc1ccc2[nH]cc(C(=O)CN(C)CCc3ccc(OC)c(OC)c3)c2c1	-7.1%	-6.0%	-43.8%	12.6µM*	-15.7%	6.7%
O=C(c1cc2ccccc2oc1=O)N(Cc1ccco1)C1CCS(=O)(=O)C1 (stereo not given)	-23.5%	-10.5%	-15.9%	15.8µM*	-25.5%	-3.9%
COc1ccc(NC(=O)C2=C(C)Nc3nc(CCCO)nn3C2c2ccc(O)cc2)cc1 (stereo not given)	2.5%	x	x	2.0%	2.5%	x
CC(=O)Oc1cccc(N2C(=O)C3CC=CCC3C2=O)c1 (stereo not given)	0.0%	-20.2%	-19.3%	0.8%	-4.5%	-5.9%
O=S(=O)(NC(=S)NC1CCCCC1)c1ccc(Br)cc1	-5.9%	u	-20.4%	22.4µM*	1.5%	-0.9%
CC(=O)Nc1ccc2nc(CN3CCN(CC(C)C)C(CCO)C3)ccc2c1 (stereo not given)	-14.8%	10.8%	-9.5%	u	5.7%	-0.7%
Oc1c(/C=N/c2ncn[nH]2)ccc2ccccc12	-0.2%	-5.4%	-13.5%	31.6µM*	u	0.0%
COc1ccc(-c2nc(SCC(=O)NC(C)CCc3ccccc3)n[nH]2)cc1 (stereo not given)	0.7%	x	x	1.5%	-4.2%	x
O=C1NC(=O)N(c2ccccc2)C(=O)/C1=C/c1ccoc1	u	-20.2%	-26.9%	-9.9%	-3.1%	3.5%
COc1cc(NC(=O)c2ccc(C)c(Cl)c2)ccc1NC(=O)c1cc2ccccc2o1	2.6%	x	x	10.2%	1.6%	x
Cc1ccc2c(c1)N(CC(=O)Nc1ccccc1C(F)(F)F)C(=O)c1cccnc1O2	3.6%[15.4 µM]	x	x	-0.9%	u	x
O=C(Nc1ccccc1)Nc1n[nH]c2nnc(-c3ccccc3)c(-c3ccccc3)c12	0.2%	4.0%	31.6µM*	0.2%	-6.3%	-6.6%
CCOC(=O)C1=C(C)NC(=S)NC1c1ccc(-c2ccc(Cl)cc2)o1 (stereo not given)	8.6%	16.7%	-53.6%	22.4µM*	-7.5%	-2.8%
CCN1C(=O)/C(=C/c2nc3ccccc3c(=O)[nH]2)c2ccccc21	2.3%	-8.3%	-21.4%	-15.9%	u	18.9%
Cc1ccccc1C(=O)OCc1cc(=O)n2nc(C3CCCCC3)sc2n1	-4.7%	x	x	-19.1%	-0.8%	x
COc1cccc(CNC(=O)Cn2c(SCC(=O)Nc3ccc(F)cc3)nc3ccccc32)c1	2.5%	x	x	-1.3%	-0.7%	x
CSc1ccc(CNC(=O)c2cc3c(=O)n(Cc4ccco4)ccc3nc2C)cc1	-11.9%	x	x	44.7µM*	3.6%	x
COc1ccccc1N1CCN(c2cc(C)nc3nncn23)CC1	0.9%	x	x	u	11.4%	x
CCOc1ccc(NC(=O)Cn2c(=O)nc(-c3ccccc3)c3ccccc32)cc1	-5.6%	x	x	-0.1%	4.0%	x
COC(=O)c1c(NC(=O)COC(=O)c2ccccc2O)sc2c1CCCCC2	9.1%	4.0%	-23.2%	-9.6%	u	2.8%
COc1ccc2c(c1)CC(C(=O)Nc1cc(OC)c(OC)c(OC)c1)CO2 (stereo not given)	6.5%	x	x	0.9%	10.8%	x
CCOC(=O)c1cc(CC)sc1N1C(=O)CC(Sc2ccccc2C(=O)O)C1=O (stereo not given)	-3.0%	-23.0%	-2.1%	14.1µM*	-12.3%	-4.1%
O=C(c1ccc(CNS(=O)(=O)c2ccc(Br)cc2)cc1)N1CCC2(CC1)OCCO2	-0.3%	-6.5%	-3.3%	-11.9%	-14.9%	2.2%
Cc1ccc(OCCC(=O)OCC(=O)NC(=O)NC2CCCC2)cc1	-2.2%	-26.7%	35.5µM*	-3.4%	-14.5%	-8.6%
COc1ccccc1CNc1ccc(C(=O)O)cc1	-2.3%	6.8%	-18.6%	0.3%	u	15.9%
SMILES	Tb PYK inh	RE007 growth inh	AmpC no deterg	Sm TGR block	AmpC detergent	SARS PLP yeast
CC1CCCN(c2nc3c(-c4ccc(Cl)cc4)nnn3c3ccccc23)C1 (stereo not given)	-6.8%	x	x	2.9%	8.8%	x
Cc1ccc(S(=O)(=O)Cc2ccc(C(=O)N3CCCC3)o2)cc1	-0.1%	7.1%	2.5%	44.7µM*	7.7%	3.5%
O=C(CCc1ccc(S(=O)(=O)NC2CCCCC2)cc1)NCc1ccccn1	-6.5%	-18.2%	-14.3%	35.5µM*	-5.0%	-3.9%
O=C(NC(=S)Nc1ccc(S(=O)(=O)N2CCCCCC2)cc1)c1cccs1	-0.1%	7.2%	-41.0%	u	-15.2%	4.5%
CCOC(=O)c1cnc2c(ccc3ccccc32)c1Nc1ccccc1O	-3.1%	x	x	4.3%	14.1%	x
Cc1ccnc(NC(c2ccccn2)c2c(C)[nH]c3ccccc23)c1 (stereo not given)	66.7%	-5.0%	-1.3%[2.29 µM]	0.282µM*	-7.4%	-0.4%
CSc1ccc(CCNC(=O)C2CCN(c3ncnc4c3nc3n4CCCCC3)CC2)cc1	-9.2%	x	x	-4.1%	-0.9%	x
O=C(CSc1nnc(-c2ccccn2)n1Cc1ccco1)c1ccc(Cl)cc1	11.5%	3.8%	8.0%	20µM*	-13.1%	-0.5%
Cc1ccc(S(=O)(=O)NNC(=O)c2ccc(F)cc2)cc1	-5.3%	-0.5%	-8.4%	0.8%	1.8%	7.2%
S=C(NCC1CCCO1)Nc1ccc(Cl)cc1Cl (stereo not given)	-18.7%	1.7%	-17.1%	50.1µM*	-4.3%	19.4%
O=C1OC(c2ccccc2)=C/C1=C/N1CCOCC1	-11.4%	u	-9.3%	39.8µM*	-11.3%	-9.7%
CC(=O)Cn1cnc2c(sc3nc(C)cc(C)c32)c1=O	-11.9%	-3.0%	-24.4%	-3.1%	3.1%	-2.1%
Cc1ccc(-c2cc(C(=O)NCc3ccco3)c3ccccc3n2)s1	u	1.7%	-26.6%	28.2µM*	2.1%	-10.2%
COc1ccc(Cn2c(C(=O)O)c(CNC3CCCCCC3)c3ccc(OC)cc32)cc1	-5.1%	x	x	26.3%	5.7%	x
CCN(CC)c1ccc(/C=C/C(=O)C2C(=O)C=C(C)OC2=O)cc1 (stereo not given)	-16.6%	-3.5%	-35.2%	8.91µM*	-10.2%	13.3%
CCOc1ccc(CCNC(=O)c2nnc(Cc3ccc(Cl)cc3Cl)o2)cc1OCC	-1.8%	x	x	8.1%	8.8%	x
Cc1nn(Cc2ccccc2Cl)c(Cl)c1C(=O)O	4.1%	3.8%	-13.0%	8.4%	7.1%	6.9%
CC1CN(S(=O)(=O)c2cccc(C(=O)OCc3cc(=O)oc4cc(O)ccc34)c2)CC(C)O1 (stereo not given)	2.2%	3.0%	-48.3%	-10.2%	-9.2%	-2.4%
Cc1ccc(-c2csc(NC(=O)Cc3ccc(F)cc3)n2)o1	u	-17.4%	u	7.08µM*	9.4%	-6.6%

Source: PubChem BioAssay (National Center for Advancing Translational Sciences (NCATS))
